# Inconclusive results are not listed. A call without a number means that no potency is given here. Values without a mark were called inactive. The source made the active and inactive calls. The call rests on the fitted dose curve.
# Assay: p53 small molecule agonists, cell-based qHTS assay with rat liver microsomes: qHTS cell viability counter screen (AID 1963580); further: nearly all actives have a fitted effect of over 45% in size
# Settings: p53RE-bla HCT-116 + rat microsomes, ATP viability, 16 h; series mostly up to 66 µM
# Source text: National Center for Advancing Translational Sciences [NCATS]
# Division of Preclinical Innovation [DPI]
# U.S. Environmental Protection Agency [EPA]
# National Institutes of Environmental Health Sciences [NIEHS]
# National Toxicology Program [NTP]
# U.S. Food and Drug Administration [FDA]
# p53, a tumor suppressor protein, is activated following cellular insult, including DNA damage and other cellular stresses. The activation of p53 regulates cell fate by inducing DNA repair, cell cycle arrest, apoptosis, or cellular senescence. The activation of p53, therefore, is a good indicator of DNA damage and other cellular stresses. The CellSensor p53RE-bla HCT-116 cell line contains a stably integrated beta-lactamase reporter gene under control of the p53 response elements. The activation of the reporter gene under culture conditions can be detected by fluorescence intensity. This cell line was used to screen the Tox21 10K compound library in the condition of presence of rat liver microsomes and to identify agonists that activate the p53 signaling pathway after in vitro metabolic activation (Ooka et al., Archive of Toxicology 96:1975-1987, 2022). The cytotoxicity of the Tox21 compound library against the p53 RE-bla HCT-116 cell line was tested in parallel by measuring the intra cellular ATP content in the same wells.
# Tox21 Assay Protocol Summary:
# The p53RE-bla cells were dispensed at 4,000cells/3ul/well in 1536-well black-clear bottom plates. After the assay plates were incubated at 37 C, 5% CO2 incubator for 5 hours, 23 nL of compounds dissolved in DMSO, positive controls or DMSO only was transferred to the assay plate. Following compound addition, 3 uL of rat liver microsomes (Molecular Toxicology, Boone, NC) at final concentration of 0.5 mg/mL and 1uL of B-Nicotinamide adenine dinucleotide 2'-phosphate (NADPH) at final concentration of 0.5 mg/mL were transferred to the assay plate. The plates were incubated at 37 C for 16 hours. 1 uL of LiveBLAzer detection mixture was added to each well and the plates were incubated at room temperature in the dark for 2 h. Fluorescence intensity at 460 and 530 nm emission and 405 nm excitation were measured by an Envision plate reader. For cell viability readout that measures cytotoxicity, 4 ul/well of CellTiter-Glo reagent was added into the assay plates using a Flying Reagent Dispenser. After 30 min incubation at room temperature, the luminescence intensity in the plates was measured using a ViewLux plate reader.
Structure (SMILES),Potency,"activity change, negative = cytotoxicity"
C=CC(=O)CC,inactive,
CCCCC(CC)COP(=O)(OCC(CC)CCCC)OCC(CC)CCCC (stereo not given),inactive,
CCO/C([O-])=N/c1c[n+](N2CCOCC2)no1,inactive,
CCCCCCCCC1CCC(=O)O1 (stereo not given),inactive,
CC(=O)CC(C)(C)C1CCCCC1,inactive,
CCCCCOC(C)=O,inactive,
Cc1cc(N)no1,inactive,
O=c1[nH]cnc2c1ncn2[C@@H]1O[C@H](CO)[C@@H](O)[C@H]1O,inactive,
CC1(C)[C@@H]2CC[C@]3(C2)[C@@H]1C(=O)CCC3(C)C,inactive,
O=Cc1ccc(F)cc1,inactive,
CN1C(=O)CC(C)(c2ccccc2)C1=O (stereo not given),inactive,
O=C(O)CN(CCCN(CC(=O)O)CC(=O)O)CC(=O)O,,9.92% [at 13.5 µM]
COc1ccc(COC(C)=O)cc1,inactive,
CC(C)OC(=O)CCCCC(=O)OC(C)C,inactive,
C[N+](C)(C)CC[N+]1(C)Cc2c(Cl)c(Cl)c(Cl)c(Cl)c2C1,inactive,
CCC(C)CO (stereo not given),inactive,
O=C(c1ccc(Cl)cc1)c1ccc(Cl)cc1,inactive,
CSc1nnc(C(C)(C)C)c(=O)[nH]1,inactive,
O=C1CC(c2ccc(Cl)cc2)CC(=O)N1,inactive,
COC(=O)/C=C/c1ccccc1,inactive,

Structure (SMILES),Potency,"activity change, negative = cytotoxicity"
C=CCCCCCCCCC(=O)OCCCC,inactive,
C/C=C/c1ccc(OC)c(OC)c1,inactive,
C[Si](C)O[Si](C)C,inactive,
C=C(C)C(=O)OCCC(F)(F)C(F)(F)C(F)(F)C(F)(F)C(F)(F)C(F)(F)F,inactive,
CCOc1ccccc1OCC,inactive,
CC(N)CN (stereo not given),inactive,
CC(=O)OCCc1ccccc1,inactive,
CCC(=O)CC,inactive,
COC(=O)N[C@H](C(=O)N[C@@H](Cc1ccccc1)[C@@H](O)CN(Cc1ccc(-c2ccccn2)cc1)NC(=O)[C@@H](NC(=O)OC)C(C)(C)C)C(C)(C)C,inactive,
C/C(Cl)=C/CCl,inactive,
Cc1ccc(C(C)c2ccc(C)c(C)c2)cc1C,inactive,
CCC(=O)OC(C)c1ccccc1 (stereo not given),inactive,
O=S(=O)(O)c1cccc2c(S(=O)(=O)O)cccc12,inactive,
CC(=O)N(O)CCCCCNC(=O)CCC(=O)N(O)CCCCCNC(=O)CCC(=O)N(O)CCCCCN,inactive,
C=C(C)[C@@H]1CCC2=CC(=O)C[C@@H](C)[C@]2(C)C1,inactive,
COc1cc2c(Nc3ccc(Br)cc3F)ncnc2cc1OCC1CCN(C)CC1,inactive,
Cc1ccc(C=O)cc1,inactive,
C[Si](C)(C)Cl,inactive,
CC(C)(C)c1ccc(C=O)cc1,inactive,
COC(C)(C)CCO,inactive,
